Reference: PubChem BioAssay (EPA / NIEHS)
Several values for one entry are separate records, joined by “and”; a condition that tells them apart may be missing. Equal values may be shown once. More than one record can exist for a structure, and the calls need not agree. Activity calls are given as the source filed them. Rule for the calls: active = hit-call score of the fitted dose curve at least 0.9, where 1 is the maximum; inactive = score below 0.9.

Assays:
Decorin, DCN (gene 1634) = test: BSK_MyoF_Decorin: BioMAP Diversity Plus: MyoF Assay for Decorin Biomarker Activity (AID 2284265); conditions: primary human lung fibroblasts
In short: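 Human lung fibroblasts in the MyoF system were exposed to compound for 24 h, after which decorin was quantified by ELISA. Activity was fitted in the positive direction relative to DMSO negative control.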

[1] = read-out: Matrix Metallopeptidase 1 (MMP1), MMP1 (gene 4312); test: BSK_MyoF_MMP1: BioMAP Diversity Plus: MyoF Assay for Matrix Metallopeptidase 1 (MMP1) Biomarker Activity (AID 2284268); conditions: primary human lung fibroblasts
In short: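 ELISA readout of MMP1 in primary human lung fibroblast cultures, 24 h post-dosing. Gain of signal versus DMSO vehicle control defines activity. Parallel SRB staining (0.1% after 10% TCA fixation, 560 nm) flags overt cytotoxicity.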

[2] = read-out: TIMP metallopeptidase inhibitor 1 (TIMP1), TIMP1 (gene 7076); test: BSK_MyoF_TIMP1: BioMAP Diversity Plus: MyoF Assay for TIMP metallopeptidase inhibitor 1 (TIMP1) Biomarker Activity (AID 2284269); conditions: primary human lung fibroblasts
In short: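 Fibroblasts from human lung are dosed with chemical, cultured 24 h, and assayed for TIMP-1 by ELISA. Increases over the DMSO baseline are scored, with SRB total-protein staining run in parallel for cytotoxicity.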

[3] = BSK_MyoF_SRB: Viability Assessment in the BioMAP Diversity Plus: MyoF Assay (AID 2284267); conditions: primary human lung fibroblasts;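 note: total protein by SRB absorbance in parallel cultures as cytotoxicity measure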
In short: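 In this viability endpoint, fibroblasts from human lung are treated for 24 h, TCA-fixed, SRB-stained (0.1%) and read at 560 nm. Gain of signal relative to DMSO defines activity.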

CD69, CD69 (gene 969) = test: BSK_IMphg_CD69: BioMAP Diversity Plus: IMphg Assay for CD69 Biomarker Activity (AID 2284257); conditions: primary human endothelial cells with macrophages
In short: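 Readout is ELISA for CD69 in primary human venular endothelial cell/macrophage co-culture, taken at 24 h post-dosing. SRB staining of parallel cultures gauged overt cytotoxicity; signal increase versus DMSO defined activity.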

[4] = read-out: Eotaxin 3, CCL26 (gene 10344); test: BSK_BF4T_Eotaxin3: BioMAP Diversity Plus: BF4T Assay for Eotaxin 3 Biomarker Activity (AID 2284258); conditions: primary human bronchial epithelial cells with fibroblasts
In short: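 ELISA measurement of Eotaxin-3 after 24 h chemical exposure in a bronchial epithelial/dermal fibroblast co-culture, with DMSO as baseline. Parallel SRB staining (0.1% SRB after 10% TCA fixation, 560 nm) flagged overt cytotoxicity.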

[5] = read-out: Monocyte Chemoattractant Protein-1 (MCP1), CCL2 (gene 6347); test: BSK_BF4T_MCP1: BioMAP Diversity Plus: BF4T Assay for Monocyte Chemoattractant Protein-1 (MCP1) Biomarker Activity (AID 2284259); conditions: primary human bronchial epithelial cells with fibroblasts
In short: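 MCP-1 ELISA readout taken 24 h after dosing in the BF4T system (bronchial epithelial cells plus dermal fibroblasts). Parallel SRB total-protein staining flagged cytotoxicity; DMSO served as baseline, positive fitting direction.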

CD90, THY1 (gene 7070) = test: BSK_BF4T_CD90: BioMAP Diversity Plus: BF4T Assay for CD90 Biomarker Activity (AID 2284262); conditions: primary human bronchial epithelial cells with fibroblasts
In short: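 CD90 levels by ELISA after 24 h treatment of human bronchial epithelial cell/dermal fibroblast cultures, analysed versus DMSO. Overt cytotoxicity checked in parallel cultures by sulforhodamine B staining.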

[6] = read-out: Interleukin-8 (IL8), CXCL8 (gene 3576); test: BSK_BF4T_IL8: BioMAP Diversity Plus: BF4T Assay for Interleukin-8 (IL8) Biomarker Activity (AID 2284263); conditions: primary human bronchial epithelial cells with fibroblasts
In short: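 Human bronchial epithelial cells with dermal fibroblasts co-culture; IL-8 measured by ELISA 24 hours after dosing, fitted vs DMSO. Cytotoxicity tracked in parallel cultures by SRB total-protein staining.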

[7] = read-out: Interleukin-1 alpha (IL1a), IL1A (gene 3552); test: BSK_BF4T_IL1a: BioMAP Diversity Plus: BF4T Assay for Interleukin-1 alpha (IL1a) Biomarker Activity (AID 2284264); conditions: primary human bronchial epithelial cells with fibroblasts
In short: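 ELISA read-out of IL-1α from bronchial epithelial cell/dermal fibroblast co-cultures 24 h after compound addition. Increases scored against DMSO negative control. Cytotoxicity monitored by sulforhodamine B staining of parallel cultures.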

Measured: AC50

Clc1ccc(Nc2nnc(Cc3ccncc3)c3ccccc23)cc1
inactive: Decorin, DCN (gene 1634) | [1] | [2]

COc1cc(OC)nc(NC(=O)NS(=O)(=O)Nc2ccccc2C(=O)N(C)C)n1
inactive: Decorin, DCN (gene 1634) | [3] | [1] | [2]

O=P(O)(O)CCC(F)(F)C(F)(F)C(F)(F)C(F)(F)C(F)(F)C(F)(F)C(F)(F)C(F)(F)F
active: [4] 8.05 µM
inactive: CD69, CD69 (gene 969) | [4] | [5] | CD90, THY1 (gene 7070) | [6] | [7] | Decorin, DCN (gene 1634) | [3] | [1] | [2]

C=CC(=C)CC/C=C(\C)CCC=C(C)C
inactive: Decorin, DCN (gene 1634) | [3] | [1] | [2]

O=S(=O)(O)C(F)(F)C(F)(F)C(F)(F)C(F)(F)C(F)(F)C(F)(F)C(F)(F)C(F)(F)C(F)(F)C(F)(F)F
inactive: CD69, CD69 (gene 969) | [5] | CD90, THY1 (gene 7070) | [7] | Decorin, DCN (gene 1634) | [3] | [1] | [2]
active: [4] 5.78 µM and 2.59 µM | [6] 2.65 µM and 6.99 µM

O=P(O)(O)CCC(F)(F)C(F)(F)C(F)(F)C(F)(F)C(F)(F)C(F)(F)F
inactive: CD69, CD69 (gene 969) | [4] | [5] | CD90, THY1 (gene 7070) | [6] | [7] | Decorin, DCN (gene 1634) | [3] | [1] | [2]

CC1=NN(c2ccccc2)C(=O)C1
inactive: Decorin, DCN (gene 1634) | [3] | [1] | [2]

Oc1cc2ccccc2cc1O
inactive: Decorin, DCN (gene 1634) | [3] | [1] | [2]

CCCCCc1ccc(O)cc1
active: [3] 28.7 µM | [1] 36.6 µM | [2] 20 µM
inactive: Decorin, DCN (gene 1634)

OCCN1CN(CCO)CN(CCO)C1
inactive: Decorin, DCN (gene 1634) | [3] | [1] | [2]
